# Test results published in publication PMC10812921, “Transcriptional Coactivator BOB1 (OBF1, OCA-B) Modulates the Specificity of DNA Recognition by the POU-Domain Factors OCT1 and OCT2 in a Monomeric Configuration”.
# Biological target: POU1 (OCT1 POU domain) (human, UniProt P14859 260-458)
# Experiment: EMSA-SELEX-seq; no BOB1; 20 mM Tris-HCl pH 7.6, 140 mM NaCl, 10% glycerol, 0.5 mM EDTA, 0.05% Triton X-100, 0.1 mg/mL BSA, 0.1 mg/mL poly(dI-dC), 5 mM DTT, room temperature, 20 min; high values mean tight binding
# Conditions: protein: recombinant; dsDNA, one strand shown
# Outline: (§1)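 Binding preference means the percentage of sequenced 8-mers matching a motif pattern. Tagged POU-domain proteins (30 ng), expressed in E. coli BL21, purified under denaturing conditions and renatured, were mixed with 300 ng of a PCR-amplified double-stranded random 35-nt library, with or without 28 ng coactivator protein, for 20 min at RT in 20 μL Tris–HCl pH 7.6 binding buffer. Selection was repeated over four rounds of excising complex bands from native 6% PAGE, eluting and PCR amplification, followed by Illumina sequencing.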
# Chain of POU1 (OCT1 POU domain) (P14859 260-458): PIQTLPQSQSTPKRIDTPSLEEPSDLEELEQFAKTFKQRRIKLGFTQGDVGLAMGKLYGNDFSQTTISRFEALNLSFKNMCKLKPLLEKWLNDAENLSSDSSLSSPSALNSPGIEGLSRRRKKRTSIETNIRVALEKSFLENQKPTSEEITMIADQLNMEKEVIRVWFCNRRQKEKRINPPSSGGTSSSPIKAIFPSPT
row,Sequence,binding signal
1,ATCGCAAT,0.0336 % of ANNNNAAN 8-mers
2,ATAATAAC,0.0873 % of ANNNNAAN 8-mers
3,AAAACAAA,0.158 % of ANNNNAAN 8-mers
4,AAGGAAAG,0.0576 % of ANNNNAAN 8-mers
5,ACTCGAAA,0.0271 % of ANNNNAAN 8-mers
6,AGTATAAG,0.0397 % of ANNNNAAN 8-mers
7,ATTTGAAC,0.0496 % of ANNNNAAN 8-mers
8,ACAATAAG,0.0339 % of ANNNNAAN 8-mers
9,ATGTTAAT,1.39 % of ANNNNAAN 8-mers
10,ATATGAAA,0.159 % of ANNNNAAN 8-mers
11,AACTGAAG,0.0256 % of ANNNNAAN 8-mers
12,ACGGAAAA,0.0515 % of ANNNNAAN 8-mers
13,AACAAAAA,0.0831 % of ANNNNAAN 8-mers
14,AAACCAAC,0.0206 % of ANNNNAAN 8-mers
15,AGAATAAT,0.203 % of ANNNNAAN 8-mers
16,AGGTGAAT,0.108 % of ANNNNAAN 8-mers
17,AGGTGAAA,0.0587 % of ANNNNAAN 8-mers
18,ATGAGAAG,0.0709 % of ANNNNAAN 8-mers
19,AATCTAAT,0.116 % of ANNNNAAN 8-mers
20,ATGCCAAG,0.0305 % of ANNNNAAN 8-mers

row,Sequence,binding signal
1,AAATGAAT,0.256 % of ANNNNAAN 8-mers
2,AGAGGAAT,0.0828 % of ANNNNAAN 8-mers
3,AACACAAG,0.0194 % of ANNNNAAN 8-mers
4,AGAGAAAG,0.0442 % of ANNNNAAN 8-mers
5,ATTATAAC,0.0713 % of ANNNNAAN 8-mers
6,ACCAGAAA,0.029 % of ANNNNAAN 8-mers
7,AAAGGAAC,0.0435 % of ANNNNAAN 8-mers
8,ATATTAAG,0.196 % of ANNNNAAN 8-mers
9,AGGGCAAA,0.0568 % of ANNNNAAN 8-mers
10,AGGGCAAG,0.0294 % of ANNNNAAN 8-mers
11,ATAAAAAG,0.0915 % of ANNNNAAN 8-mers
12,AGGCTAAC,0.013 % of ANNNNAAN 8-mers
13,ACTGTAAG,0.0225 % of ANNNNAAN 8-mers
14,AGCACAAA,0.0256 % of ANNNNAAN 8-mers
15,AGCAGAAT,0.0435 % of ANNNNAAN 8-mers
16,AGCTGAAC,0.0156 % of ANNNNAAN 8-mers
17,AGACAAAT,0.114 % of ANNNNAAN 8-mers
18,AAGCCAAA,0.0305 % of ANNNNAAN 8-mers
19,ACCTTAAG,0.0198 % of ANNNNAAN 8-mers

# Biological target: T1, POU2 (OCT2 POU domain) (human, UniProt P09086 175-386)
# T1 sequence: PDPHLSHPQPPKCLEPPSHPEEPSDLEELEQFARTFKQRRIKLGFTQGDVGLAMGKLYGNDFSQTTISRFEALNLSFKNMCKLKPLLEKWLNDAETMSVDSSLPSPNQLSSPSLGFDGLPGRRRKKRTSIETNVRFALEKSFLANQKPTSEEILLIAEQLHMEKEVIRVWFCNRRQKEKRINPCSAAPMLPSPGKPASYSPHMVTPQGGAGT
# Experiment: as above
# Conditions: protein: recombinant; dsDNA, one strand shown
# Outline: as §1
row,Sequence,binding signal
1,ATCGCAAT,0.0391 % of ANNNNAAN 8-mers
2,ATAATAAC,0.101 % of ANNNNAAN 8-mers
3,AAAACAAA,0.119 % of ANNNNAAN 8-mers
4,AAGGAAAG,0.0524 % of ANNNNAAN 8-mers
5,ACTCGAAA,0.0357 % of ANNNNAAN 8-mers
6,AGTATAAG,0.0587 % of ANNNNAAN 8-mers
7,ATTTGAAC,0.0558 % of ANNNNAAN 8-mers
8,ACAATAAG,0.042 % of ANNNNAAN 8-mers
9,ATGTTAAT,1.31 % of ANNNNAAN 8-mers
10,ATATGAAA,0.164 % of ANNNNAAN 8-mers
11,AACTGAAG,0.0391 % of ANNNNAAN 8-mers
12,ACGGAAAA,0.0478 % of ANNNNAAN 8-mers
13,AACAAAAA,0.0662 % of ANNNNAAN 8-mers
14,AAACCAAC,0.0104 % of ANNNNAAN 8-mers
15,AGAATAAT,0.3 % of ANNNNAAN 8-mers
16,AGGTGAAT,0.119 % of ANNNNAAN 8-mers
17,AGGTGAAA,0.0466 % of ANNNNAAN 8-mers
18,ATGAGAAG,0.088 % of ANNNNAAN 8-mers
19,AATCTAAT,0.143 % of ANNNNAAN 8-mers
20,ATGCCAAG,0.0357 % of ANNNNAAN 8-mers

row,Sequence,binding signal
1,AAATGAAT,0.273 % of ANNNNAAN 8-mers
2,AGAGGAAT,0.115 % of ANNNNAAN 8-mers
3,AACACAAG,0.0253 % of ANNNNAAN 8-mers
4,AGAGAAAG,0.0501 % of ANNNNAAN 8-mers
5,ATTATAAC,0.113 % of ANNNNAAN 8-mers
6,ACCAGAAA,0.0242 % of ANNNNAAN 8-mers
7,AAAGGAAC,0.0443 % of ANNNNAAN 8-mers
8,ATATTAAG,0.214 % of ANNNNAAN 8-mers
9,AGGGCAAA,0.0466 % of ANNNNAAN 8-mers
10,AGGGCAAG,0.0322 % of ANNNNAAN 8-mers
11,ATAAAAAG,0.114 % of ANNNNAAN 8-mers
12,AGGCTAAC,0.023 % of ANNNNAAN 8-mers
13,ACTGTAAG,0.027 % of ANNNNAAN 8-mers
14,AGCACAAA,0.0242 % of ANNNNAAN 8-mers
15,AGCAGAAT,0.0621 % of ANNNNAAN 8-mers
16,AGCTGAAC,0.0196 % of ANNNNAAN 8-mers
17,AGACAAAT,0.0748 % of ANNNNAAN 8-mers
18,AAGCCAAA,0.0414 % of ANNNNAAN 8-mers
19,ACCTTAAG,0.0219 % of ANNNNAAN 8-mers

# Biological target: POU1 (OCT1 POU domain);BOB1 (OBF1, OCA-B) (human;human, UniProt P14859;Q16633 260-458;1-256, |)
# Experiment: EMSA-SELEX-seq; with BOB1 (ternary complex band); 20 mM Tris-HCl pH 7.6, 140 mM NaCl, 10% glycerol, 0.5 mM EDTA, 0.05% Triton X-100, 0.1 mg/mL BSA, 0.1 mg/mL poly(dI-dC), 5 mM DTT, room temperature, 20 min; high values mean tight binding
# Conditions: protein: recombinant;recombinant; copies: 1;1; dsDNA, one strand shown
# Outline: as §1
row,Sequence,binding signal
1,ATCGCAAT,0.0328 % of ANNNNAAN 8-mers
2,ATAATAAC,0.0496 % of ANNNNAAN 8-mers
3,AAAACAAA,0.262 % of ANNNNAAN 8-mers
4,AAGGAAAG,0.0792 % of ANNNNAAN 8-mers
5,ACTCGAAA,0.0293 % of ANNNNAAN 8-mers
6,AGTATAAG,0.041 % of ANNNNAAN 8-mers
7,ATTTGAAC,0.0745 % of ANNNNAAN 8-mers
8,ACAATAAG,0.0375 % of ANNNNAAN 8-mers
9,ATGTTAAT,0.208 % of ANNNNAAN 8-mers
10,ATATGAAA,0.226 % of ANNNNAAN 8-mers
11,AACTGAAG,0.0215 % of ANNNNAAN 8-mers
12,ACGGAAAA,0.0593 % of ANNNNAAN 8-mers
13,AACAAAAA,0.121 % of ANNNNAAN 8-mers
14,AAACCAAC,0.0199 % of ANNNNAAN 8-mers
15,AGAATAAT,0.0948 % of ANNNNAAN 8-mers
16,AGGTGAAT,0.071 % of ANNNNAAN 8-mers
17,AGGTGAAA,0.0601 % of ANNNNAAN 8-mers
18,ATGAGAAG,0.0652 % of ANNNNAAN 8-mers
19,AATCTAAT,0.0972 % of ANNNNAAN 8-mers
20,ATGCCAAG,0.025 % of ANNNNAAN 8-mers

row,Sequence,binding signal
1,AAATGAAT,0.181 % of ANNNNAAN 8-mers
2,AGAGGAAT,0.0652 % of ANNNNAAN 8-mers
3,AACACAAG,0.0219 % of ANNNNAAN 8-mers
4,AGAGAAAG,0.0375 % of ANNNNAAN 8-mers
5,ATTATAAC,0.0581 % of ANNNNAAN 8-mers
6,ACCAGAAA,0.0254 % of ANNNNAAN 8-mers
7,AAAGGAAC,0.0476 % of ANNNNAAN 8-mers
8,ATATTAAG,0.0882 % of ANNNNAAN 8-mers
9,AGGGCAAA,0.0675 % of ANNNNAAN 8-mers
10,AGGGCAAG,0.0332 % of ANNNNAAN 8-mers
11,ATAAAAAG,0.0925 % of ANNNNAAN 8-mers
12,AGGCTAAC,0.0191 % of ANNNNAAN 8-mers
13,ACTGTAAG,0.0265 % of ANNNNAAN 8-mers
14,AGCACAAA,0.0277 % of ANNNNAAN 8-mers
15,AGCAGAAT,0.0511 % of ANNNNAAN 8-mers
16,AGCTGAAC,0.0176 % of ANNNNAAN 8-mers
17,AGACAAAT,0.187 % of ANNNNAAN 8-mers
18,AAGCCAAA,0.0464 % of ANNNNAAN 8-mers
19,ACCTTAAG,0.0187 % of ANNNNAAN 8-mers
